Laboratory results from PubChem BioAssay.
Unmarked numbers belong to inactive results. For some of these results: Entries with a potency or affinity are not part of this list. Active and inactive are the calls of the source. Unless noted, the rule behind the calls is not given here.

Columns and labels:
[1] = antimalarial activity against Dd2 strain (AID 2302;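 active = growth inhibition above 50% at the single 2 µM test dose, taken to imply half-maximal potency below 2 µM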;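 note: 0% = DMSO untreated growth and 100% = chloroquine plus artemisinin killed control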); details: P. falciparum Dd2 in RBCs, LDH growth readout, 72 h; at 2 µM; active compounds read high
[2] = human hepatoma cell viability loss – ATP luminescence, cytotoxicity control for P. falciparum antimalarial project, primary screen (AID 2303;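 active = inhibition above 50%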;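 note: 0% = DMSO wells and 100% = digitonin-killed cells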); details: HepG2 viability, 24-48 h, at 10 µM, active compounds read high
[3] = target: L-lactate dehydrogenase (Plasmodium falciparum (isolate CDC / Honduras)) (UniProt Q27743); assay: PfLDH activity inhibition – cell lysate, 3D7 strain, counter-screen for P. falciparum growth inhibition project (AID 2304);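 note: 0% = vehicle and 100% = reference inhibitor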; details: P. falciparum 3D7 crude extract, LDH APAD/NBT absorbance; at 2 µM; active compounds read high
[4] = inhibition of 3D7 malaria parasite growth – strain 3D7 (AID 2306);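 note: 0% = DMSO wells and 100% = chloroquine plus artemisinin control wells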; details: P. falciparum 3D7 erythrocytic growth, LDH absorbance, 72 h; at 2 µM; active compounds read high
[5] = target: Calcium-dependent protein kinase 1 (Plasmodium falciparum (isolate 3D7)) (UniProt P62344); assay: PfCDPK1 kinase inhibitors, biochemical, TCAMS library (AID 1159585; cut-off not given, nearly all actives have IC50 up to about 0.98 µM;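 note: inhibitors leave more ATP so luminescence rises with inhibition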); details: recombinant PfCDPK1, Kinase-Glo ATP depletion luminescence
[6] = target: Plasmodium falciparum protein kinase 6 (PK6, PF3D7_1337100) (UniProt Q8IDW1); assay: PfPK6 kinase inhibitors, biochemical, TCAMS library (AID 1159586); details: recombinant PfPK6, Kinase-Glo ATP depletion luminescence
[7] = target: Protein kinase 7 (PK7), Plasmodium falciparum 3D7 (PF3D7_0213400) (UniProt Q7YTF7); assay: inhibition of Plasmodium PK7 catalytic activity – biochemical, TCAMS antimalarial set, Kinase-Glo luminescence (AID 1159587); details: recombinant PfPK7, Kinase-Glo ATP depletion luminescence
[8] = target: Calcium-dependent protein kinase 4 (Plasmodium falciparum (isolate 3D7)) (UniProt Q8IBS5); assay: PfCDPK4 kinase inhibitors, biochemical, TCAMS library (AID 1159588; cut-off not given, nearly all actives have IC50 up to about 0.91 µM); details: recombinant PfCDPK4, Kinase-Glo ATP depletion luminescence
Chain of Calcium-dependent protein kinase 4 (Plasmodium falciparum (isolate 3D7)) (Q8IBS5 whole entry, looked up): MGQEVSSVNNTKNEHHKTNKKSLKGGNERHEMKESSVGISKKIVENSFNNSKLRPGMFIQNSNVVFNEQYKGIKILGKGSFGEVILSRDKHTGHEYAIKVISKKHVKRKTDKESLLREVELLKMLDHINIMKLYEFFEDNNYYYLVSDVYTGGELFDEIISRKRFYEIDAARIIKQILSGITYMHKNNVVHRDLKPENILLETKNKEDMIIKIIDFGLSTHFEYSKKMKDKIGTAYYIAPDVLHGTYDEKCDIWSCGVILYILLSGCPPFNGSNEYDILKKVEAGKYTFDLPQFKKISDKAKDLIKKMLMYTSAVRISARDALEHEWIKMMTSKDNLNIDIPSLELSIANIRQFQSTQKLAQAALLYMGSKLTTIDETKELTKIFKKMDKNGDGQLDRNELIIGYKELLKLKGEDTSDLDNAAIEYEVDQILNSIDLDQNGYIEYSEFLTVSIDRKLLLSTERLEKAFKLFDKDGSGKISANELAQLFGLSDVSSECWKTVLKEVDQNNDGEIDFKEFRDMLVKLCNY

Chain of Calcium-dependent protein kinase 1 (Plasmodium falciparum (isolate 3D7)) (P62344 whole entry, looked up): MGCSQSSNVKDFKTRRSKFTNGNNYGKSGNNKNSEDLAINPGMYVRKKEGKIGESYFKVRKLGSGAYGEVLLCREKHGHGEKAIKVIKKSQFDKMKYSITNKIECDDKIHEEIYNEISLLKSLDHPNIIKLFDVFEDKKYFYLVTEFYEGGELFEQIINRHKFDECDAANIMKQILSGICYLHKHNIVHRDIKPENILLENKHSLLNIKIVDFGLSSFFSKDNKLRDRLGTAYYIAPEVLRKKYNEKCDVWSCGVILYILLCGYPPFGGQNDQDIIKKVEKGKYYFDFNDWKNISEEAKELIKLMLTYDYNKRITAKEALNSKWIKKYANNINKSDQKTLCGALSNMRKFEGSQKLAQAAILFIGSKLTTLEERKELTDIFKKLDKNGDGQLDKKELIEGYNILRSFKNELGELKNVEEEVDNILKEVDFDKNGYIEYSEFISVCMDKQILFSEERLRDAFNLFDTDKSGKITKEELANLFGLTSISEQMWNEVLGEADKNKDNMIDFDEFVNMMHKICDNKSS
Chain of L-lactate dehydrogenase (Plasmodium falciparum (isolate CDC / Honduras)) (Q27743 whole entry, looked up): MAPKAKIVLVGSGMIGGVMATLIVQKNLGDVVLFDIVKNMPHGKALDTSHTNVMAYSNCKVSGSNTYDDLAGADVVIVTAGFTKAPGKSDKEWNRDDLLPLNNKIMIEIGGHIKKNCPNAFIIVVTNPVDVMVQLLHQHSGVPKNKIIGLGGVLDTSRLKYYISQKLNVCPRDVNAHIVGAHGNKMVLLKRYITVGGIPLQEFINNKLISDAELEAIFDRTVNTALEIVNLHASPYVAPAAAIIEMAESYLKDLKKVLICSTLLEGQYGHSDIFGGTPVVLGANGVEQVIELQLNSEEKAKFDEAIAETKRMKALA
Chain of Plasmodium falciparum protein kinase 6 (PK6, PF3D7_1337100) (Q8IDW1 1-305): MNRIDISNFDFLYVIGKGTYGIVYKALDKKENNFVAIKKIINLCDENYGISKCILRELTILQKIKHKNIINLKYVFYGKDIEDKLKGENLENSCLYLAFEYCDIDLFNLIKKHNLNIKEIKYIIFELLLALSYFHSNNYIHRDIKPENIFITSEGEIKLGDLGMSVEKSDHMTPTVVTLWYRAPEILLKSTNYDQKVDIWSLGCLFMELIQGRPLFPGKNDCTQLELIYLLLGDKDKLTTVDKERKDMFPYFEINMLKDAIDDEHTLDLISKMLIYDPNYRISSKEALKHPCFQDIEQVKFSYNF
Chain of Protein kinase 7 (PK7), Plasmodium falciparum 3D7 (PF3D7_0213400) (Q7YTF7 1-343): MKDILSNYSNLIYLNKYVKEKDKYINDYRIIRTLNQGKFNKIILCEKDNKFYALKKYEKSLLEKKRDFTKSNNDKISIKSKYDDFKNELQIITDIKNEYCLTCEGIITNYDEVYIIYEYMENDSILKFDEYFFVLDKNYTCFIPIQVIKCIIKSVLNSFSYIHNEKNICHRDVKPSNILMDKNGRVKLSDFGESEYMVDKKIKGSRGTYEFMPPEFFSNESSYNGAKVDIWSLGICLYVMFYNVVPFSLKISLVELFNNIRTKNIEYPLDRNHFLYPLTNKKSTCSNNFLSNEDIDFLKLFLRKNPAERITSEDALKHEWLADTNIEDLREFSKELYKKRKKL

Compound	growth inhibition [1]	inhibition [2]	inhibition [3] [%]	growth inhibition [4]	outcome [5]	outcome [6]	outcome [7]	outcome [8]
COc1cccc(Nc2nccc(NCC(O)c3ccc(C(F)(F)F)cc3)n2)c1 (stereo not drawn)	28%	14%	-4	99% (active)	inactive	inactive	inactive	inactive
Oc1c(C(Nc2ccccn2)c2ccc(Cl)cc2Cl)ccc2cccnc12 (stereo not drawn)	60% (active)	42%	1	88% (active)	inactive	inactive	inactive	inactive
O=C(Nc1ccc(-c2nc3ccccc3[nH]2)cc1)C1CCCN(C2CCC2)C1 (stereo not drawn)	5%	-1%	4	90% (active)	inactive	inactive	inactive	inactive
COc1cc(CCON2C(N)=NC(N)=NC2(C)C)cc(OC)c1OC	95% (active)	59% (active)	-1	93% (active)	inactive	inactive	inactive	inactive
Cc1cc(NC2CCCC2)nc(Nc2ccccc2)n1	75% (active)	26%	0	100% (active)	inactive	inactive	inactive	inactive
CCCC(C)N(Cc1ccc(C(C)(C)C)cc1)C(=O)c1cccc(C#N)c1 (stereo not drawn)	45%	14%	-9	86% (active)	inactive	inactive	inactive	inactive
O=C(CCN1C(=O)c2ccccc2C1=O)N1CCN(CC=Cc2ccccc2)CC1	3%	10%	-1	87% (active)	inactive	inactive	inactive	inactive
Cc1cc(N2CCN(CC3CCCCC3)CC2)nc(Nc2ccc(Br)cc2)n1	16%	-1%	-6	91% (active)	inactive	inactive	inactive	inactive
O=[N+]([O-])c1cccc(C=NNc2ccnc3ccc(C(F)(F)F)cc23)c1	35%	-6%	-2	96% (active)	inactive	inactive	inactive	inactive
Cn1c(NC2=NC3(c4ccccn4)N=C(Nc4nc5ccccc5n4C)NC3(c3ccccn3)N2)nc2ccccc21 (stereo not drawn)	44%	12%	0	99% (active)	inactive	inactive	inactive	inactive
O=C(Nc1ccc(Cl)c(Cl)c1)N1CCC(NCc2cccc([N+](=O)[O-])c2)CC1	12%	8%	2	97% (active)	inactive	inactive	inactive	inactive
COc1ccccc1C1CCN(CCCCNC(=O)c2ccc(NC(=O)c3ccc(Cl)cc3)cc2)CC1	12%	21%	6	95% (active)	inactive	inactive	inactive	inactive
COc1ccc(C2=C(Nc3ccc4oc5ccccc5c4c3)c3ccccc3C2=O)cc1	92% (active)	9%	5	93% (active)	inactive	inactive	inactive	inactive
Cc1cc2c(cc1C(F)(F)F)N(C(=O)Nc1cc(C(=O)NCCN(C)C)cc(C(F)(F)F)c1)CC2	50% (active)	19%	-7	100% (active)	inactive	inactive	inactive	inactive
COc1ccc(CN2C(=S)N(Cc3ccccc3)C(=O)C2CC(=O)Nc2ccccc2)cc1OC (stereo not drawn)	73% (active)	6%	-2	96% (active)	inactive	inactive	inactive	inactive
CCc1ccc(CN2CCC(CN(c3ccc(N4CCOCC4)c(F)c3)S(=O)(=O)c3ccc(C(C)(C)CC)cc3)CC2)cc1	94% (active)	26%	-5	93% (active)	inactive	inactive	inactive	inactive
CN1CCC(NCc2cccc(-c3ccc(S(=O)(=O)NCCc4ccccn4)c(F)c3)c2)CC1	26%	11%	7	98% (active)	inactive	inactive	inactive	inactive
Nc1ccc(-c2nc3c(ccc4ccccc43)[nH]2)cc1	51% (active)	-21%	-1	84% (active)	inactive	inactive	inactive	inactive
c1ccc(C(c2ccccc2)N2CCN(C(c3cccnc3)c3nnnn3C3CCCC3)CC2)cc1 (stereo not drawn)	59% (active)	4%	0	83% (active)	inactive	inactive	inactive	inactive
Cc1ccc(F)c(C(=O)Nc2cccc(-c3nn4ccccc4c3-c3ccnc(Nc4cccc(F)c4)n3)c2)c1F	60% (active)	35%	6	98% (active)	inactive	inactive	inactive	inactive
COc1ccc2nccc(NC(=O)CNCc3ccc(-c4ccccc4)cc3)c2c1	35%	11%	-4	101% (active)	inactive	inactive	inactive	inactive

Compound	growth inhibition [1]	inhibition [2]	inhibition [3] [%]	growth inhibition [4]	outcome [5]	outcome [6]	outcome [7]	outcome [8]
O=C(Nc1ccc(F)cc1)c1cnc(N2CCN(c3ccncc3)CC2)c(Cl)c1	81% (active)	41%	-3	100% (active)	inactive	inactive	inactive	inactive
CCN(CC)Cc1cc(Nc2c3ccc(Cl)cc3nc3cccc(OC)c23)ccc1O	98% (active)	8%	-3	101% (active)	inactive	inactive	inactive	inactive
CCc1c[nH]c2c(N3CCCC3=O)cc(C(=O)N[C@@H](Cc3ccccc3)[C@H](O)CNC(C)(C)c3cccc(C(F)(F)F)c3)cc12	99% (active)	10%	1	98% (active)	inactive	inactive	inactive	inactive
O=C(/C=C/c1ccc(Cl)c(Cl)c1)NCCCCCN1CCC(NC(=O)Nc2ccc(F)c(Cl)c2)CC1	11%	98% (active)	5	100% (active)	inactive	inactive	inactive	inactive
Cc1cnc(-c2ccc(NC(=O)N3CCc4cc5nccc(N6CCN7CCC[C@H]7C6)c5cc43)c3ccccc23)o1	45%	12%	-1	100% (active)	inactive	inactive	inactive	inactive
CN(Cc1cccc(C#N)c1)C1CCN(c2cc(NC(=O)c3cccc(F)c3)ccn2)CC1	15%	-1%	-3	98% (active)	inactive	inactive	inactive	inactive
c1cncc(Oc2ccc(Nc3ccnc4cc(-c5cccc(CN6CCCCC6)c5)ccc34)cc2)c1	100% (active)	33%	4	101% (active)	inactive	inactive	inactive	inactive
COc1ccc2ncc(F)c(CCN3CC[C@@H](CNCc4cc5c(cn4)OCS5)C3)c2n1	29%	3%	0	98% (active)	inactive	inactive	inactive	inactive
Cc1cnc(N2CCN(CC3CCN(C)CC3)CC2)nc1Oc1ccc(-n2ccnc2)cc1	66% (active)	9%	-3	99% (active)	inactive	inactive	inactive	inactive
Nc1c2c(nc3ccc(NC(=O)Cc4ccccc4)cc13)CCCC2	-2%	9%	6	101% (active)	inactive	inactive	inactive	inactive
CCCN(CCCCCCNCCc1ccc(Cl)cc1)CCc1ccc(O)c(O)c1	11%	26%	-3	91% (active)	inactive	inactive	inactive	inactive
O=C(NCCN1CCOCC1)c1ccc(CNC(=O)c2ccc(O)c(-c3ccc(Cl)c(Cl)c3)c2)cc1	55% (active)	3%	-1	87% (active)	inactive	inactive	inactive	inactive
Cc1cccc2[nH]c(-c3cccc(-c4cccc(C(=O)N5CCCCC5CN5CCC(O)C5)c4)c3)nc12 (stereo not drawn)	71% (active)	19%	-5	89% (active)	inactive	inactive	inactive	inactive
COc1cccc(NC(=O)[C@H](C)n2c(=O)[nH]c3ccccc3c2=O)c1	92% (active)	8%	-3	100% (active)	inactive	inactive	inactive	inactive
OC1(c2ccccc2)c2cc(Cl)ccc2OC1c1nc2c(Cl)ccc(Cl)c2o1 (stereo not drawn)	89% (active)	7%	-6	98% (active)	inactive	inactive	inactive	inactive
CCCNC[C@@H](O)[C@H](Cc1ccccc1)NC(=O)c1cc(NCC)cc(N2CCCCS2(=O)=O)c1	74% (active)	0%	-3	97% (active)	inactive	inactive	inactive	inactive
CCNC(=O)Nc1ccc(-c2cccc(-c3nc4c(C)cccc4[nH]3)c2)cc1	34%	16%	-8	91% (active)	inactive	inactive	inactive	inactive
OCCN1CCN(Cc2ccc(-c3ccc(-c4nc5ccc(F)cc5[nH]4)cc3)cc2)CC1	99% (active)	33%	-5	101% (active)	inactive	inactive	inactive	inactive
COc1ccc2cc(C(c3nnnn3CC3CCCO3)N3CCc4ccccc43)c(=O)[nH]c2c1 (stereo not drawn)	3%	-3%	-1	94% (active)	inactive	inactive	inactive	inactive
Oc1ccc2c(c1CNC1CCCCC1)CCCC2	94% (active)	0%	-3	98% (active)	inactive	inactive	inactive	inactive
